Source: publication PMC10812921, “Transcriptional Coactivator BOB1 (OBF1, OCA-B) Modulates the Specificity of DNA Recognition by the POU-Domain Factors OCT1 and OCT2 in a Monomeric Configuration”

Legend:
POU1 (OCT1 POU domain) = POU1 (OCT1 POU domain) (human, UniProt P14859 260-458); experiment: EMSA-SELEX-seq; no BOB1; 20 mM Tris-HCl pH 7.6, 140 mM NaCl, 10% glycerol, 0.5 mM EDTA, 0.05% Triton X-100, 0.1 mg/mL BSA, 0.1 mg/mL poly(dI-dC), 5 mM DTT, room temperature, 20 min; high values mean tight binding; details: protein: recombinant; dsDNA, one strand shown
POU1 (OCT1 POU domain), sequence (P14859 260-458): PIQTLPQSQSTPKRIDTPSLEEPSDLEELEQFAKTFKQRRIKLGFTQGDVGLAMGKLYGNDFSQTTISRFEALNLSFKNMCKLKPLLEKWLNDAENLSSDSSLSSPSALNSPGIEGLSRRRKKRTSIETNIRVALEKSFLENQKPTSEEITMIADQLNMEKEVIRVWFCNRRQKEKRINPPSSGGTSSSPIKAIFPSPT
Method in brief: (§1)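 Tagged POU-domain proteins were produced in E. coli BL21, purified under denaturing conditions and renatured before use. They were mixed at 30 ng with 300 ng of a PCR-amplified double-stranded random 35-nt library, with or without 28 ng coactivator protein, in 20 μL Tris–HCl pH 7.6 binding buffer, incubating 20 min at RT. Complexes cut from native 6% PAGE were eluted and PCR-amplified over four rounds, then sequenced by Illumina, with binding preference taken as the percentage of sequenced 8-mers matching a motif pattern.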

POU2 (OCT2 POU domain) = target: T1, POU2 (OCT2 POU domain) (human, UniProt P09086 175-386); experiment: as above; details: protein: recombinant; dsDNA, one strand shown
T1 sequence: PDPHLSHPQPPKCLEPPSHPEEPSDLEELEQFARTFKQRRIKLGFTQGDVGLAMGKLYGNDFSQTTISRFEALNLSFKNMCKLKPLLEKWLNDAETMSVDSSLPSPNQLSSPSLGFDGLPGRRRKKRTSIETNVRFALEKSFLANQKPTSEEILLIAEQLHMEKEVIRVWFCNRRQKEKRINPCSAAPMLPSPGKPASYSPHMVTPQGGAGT
Method in brief: as §1

[1] = target: POU1 (OCT1 POU domain);BOB1 (OBF1, OCA-B) (human;human, UniProt P14859;Q16633 260-458;1-256, |); experiment: EMSA-SELEX-seq; with BOB1 (ternary complex band); 20 mM Tris-HCl pH 7.6, 140 mM NaCl, 10% glycerol, 0.5 mM EDTA, 0.05% Triton X-100, 0.1 mg/mL BSA, 0.1 mg/mL poly(dI-dC), 5 mM DTT, room temperature, 20 min; high values mean tight binding; details: protein: recombinant;recombinant; copies: 1;1; dsDNA, one strand shown
Method in brief: as §1

[2] = target: T2, POU2 (OCT2 POU domain);BOB1 (OBF1, OCA-B) (human;human, UniProt P09086;Q16633 175-386;1-256, |); experiment: as above; details: protein: recombinant;recombinant; copies: 1;1; dsDNA, one strand shown
T2 sequence 1: T1 sequence
T2 sequence 2: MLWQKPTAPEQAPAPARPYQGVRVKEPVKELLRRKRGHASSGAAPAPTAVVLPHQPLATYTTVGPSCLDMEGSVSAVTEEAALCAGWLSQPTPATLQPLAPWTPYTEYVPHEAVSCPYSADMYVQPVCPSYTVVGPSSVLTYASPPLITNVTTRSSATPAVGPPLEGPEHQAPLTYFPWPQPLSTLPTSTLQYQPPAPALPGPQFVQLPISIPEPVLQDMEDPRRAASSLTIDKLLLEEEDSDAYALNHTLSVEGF
Method in brief: as §1

AAAGAAAG
binding signal (POU1 (OCT1 POU domain)): 0.0679 % of ANNNNAAN 8-mers
binding signal (POU2 (OCT2 POU domain)): 0.0719 % of ANNNNAAN 8-mers
binding signal [1]: 0.08 % of ANNNNAAN 8-mers
binding signal [2]: 0.0619 % of ANNNNAAN 8-mers

AAATCAAA
binding signal (POU1 (OCT1 POU domain)): 0.133 % of ANNNNAAN 8-mers
binding signal (POU2 (OCT2 POU domain)): 0.117 % of ANNNNAAN 8-mers
binding signal [1]: 0.194 % of ANNNNAAN 8-mers
binding signal [2]: 0.136 % of ANNNNAAN 8-mers

ATAGCAAT
binding signal (POU1 (OCT1 POU domain)): 0.0515 % of ANNNNAAN 8-mers
binding signal (POU2 (OCT2 POU domain)): 0.0495 % of ANNNNAAN 8-mers
binding signal [1]: 0.0445 % of ANNNNAAN 8-mers
binding signal [2]: 0.0487 % of ANNNNAAN 8-mers

AAGCAAAC
binding signal (POU1 (OCT1 POU domain)): 0.0606 % of ANNNNAAN 8-mers
binding signal (POU2 (OCT2 POU domain)): 0.0386 % of ANNNNAAN 8-mers
binding signal [1]: 0.0878 % of ANNNNAAN 8-mers
binding signal [2]: 0.057 % of ANNNNAAN 8-mers

AATAAAAG
binding signal (POU1 (OCT1 POU domain)): 0.106 % of ANNNNAAN 8-mers
binding signal (POU2 (OCT2 POU domain)): 0.121 % of ANNNNAAN 8-mers
binding signal [1]: 0.118 % of ANNNNAAN 8-mers
binding signal [2]: 0.101 % of ANNNNAAN 8-mers

ACCGTAAT
binding signal (POU1 (OCT1 POU domain)): 0.0454 % of ANNNNAAN 8-mers
binding signal (POU2 (OCT2 POU domain)): 0.0529 % of ANNNNAAN 8-mers
binding signal [1]: 0.0332 % of ANNNNAAN 8-mers
binding signal [2]: 0.0495 % of ANNNNAAN 8-mers

AGGCTAAG
binding signal (POU1 (OCT1 POU domain)): 0.0362 % of ANNNNAAN 8-mers
binding signal (POU2 (OCT2 POU domain)): 0.0414 % of ANNNNAAN 8-mers
binding signal [1]: 0.0312 % of ANNNNAAN 8-mers
binding signal [2]: 0.0446 % of ANNNNAAN 8-mers

ACAACAAC
binding signal (POU1 (OCT1 POU domain)): 0.0187 % of ANNNNAAN 8-mers
binding signal (POU2 (OCT2 POU domain)): 0.0104 % of ANNNNAAN 8-mers
binding signal [1]: 0.0133 % of ANNNNAAN 8-mers
binding signal [2]: 0.0124 % of ANNNNAAN 8-mers

AATTTAAC
binding signal (POU1 (OCT1 POU domain)): 0.17 % of ANNNNAAN 8-mers
binding signal (POU2 (OCT2 POU domain)): 0.147 % of ANNNNAAN 8-mers
binding signal [1]: 0.117 % of ANNNNAAN 8-mers
binding signal [2]: 0.0982 % of ANNNNAAN 8-mers

AGACAAAT
binding signal (POU1 (OCT1 POU domain)): 0.114 % of ANNNNAAN 8-mers
binding signal (POU2 (OCT2 POU domain)): 0.0748 % of ANNNNAAN 8-mers
binding signal [1]: 0.187 % of ANNNNAAN 8-mers
binding signal [2]: 0.105 % of ANNNNAAN 8-mers

ACGTCAAC
binding signal (POU1 (OCT1 POU domain)): 0.013 % of ANNNNAAN 8-mers
binding signal (POU2 (OCT2 POU domain)): 0.0173 % of ANNNNAAN 8-mers
binding signal [1]: 0.0187 % of ANNNNAAN 8-mers
binding signal [2]: 0.0165 % of ANNNNAAN 8-mers

ACACCAAT
binding signal (POU1 (OCT1 POU domain)): 0.0187 % of ANNNNAAN 8-mers
binding signal (POU2 (OCT2 POU domain)): 0.0173 % of ANNNNAAN 8-mers
binding signal [1]: 0.0168 % of ANNNNAAN 8-mers
binding signal [2]: 0.019 % of ANNNNAAN 8-mers

ATACGAAA
binding signal (POU1 (OCT1 POU domain)): 0.0698 % of ANNNNAAN 8-mers
binding signal (POU2 (OCT2 POU domain)): 0.0777 % of ANNNNAAN 8-mers
binding signal [1]: 0.0698 % of ANNNNAAN 8-mers
binding signal [2]: 0.0693 % of ANNNNAAN 8-mers

ACAGTAAT
binding signal (POU1 (OCT1 POU domain)): 0.0614 % of ANNNNAAN 8-mers
binding signal (POU2 (OCT2 POU domain)): 0.0725 % of ANNNNAAN 8-mers
binding signal [1]: 0.0406 % of ANNNNAAN 8-mers
binding signal [2]: 0.0553 % of ANNNNAAN 8-mers

AATGGAAT
binding signal (POU1 (OCT1 POU domain)): 0.138 % of ANNNNAAN 8-mers
binding signal (POU2 (OCT2 POU domain)): 0.212 % of ANNNNAAN 8-mers
binding signal [1]: 0.125 % of ANNNNAAN 8-mers
binding signal [2]: 0.147 % of ANNNNAAN 8-mers

AGGGTAAC
binding signal (POU1 (OCT1 POU domain)): 0.0339 % of ANNNNAAN 8-mers
binding signal (POU2 (OCT2 POU domain)): 0.0328 % of ANNNNAAN 8-mers
binding signal [1]: 0.0343 % of ANNNNAAN 8-mers
binding signal [2]: 0.0322 % of ANNNNAAN 8-mers

ACCTAAAG
binding signal (POU1 (OCT1 POU domain)): 0.0145 % of ANNNNAAN 8-mers
binding signal (POU2 (OCT2 POU domain)): 0.0173 % of ANNNNAAN 8-mers
binding signal [1]: 0.0219 % of ANNNNAAN 8-mers
binding signal [2]: 0.0223 % of ANNNNAAN 8-mers

ATCTTAAA
binding signal (POU1 (OCT1 POU domain)): 0.0648 % of ANNNNAAN 8-mers
binding signal (POU2 (OCT2 POU domain)): 0.0552 % of ANNNNAAN 8-mers
binding signal [1]: 0.0515 % of ANNNNAAN 8-mers
binding signal [2]: 0.0636 % of ANNNNAAN 8-mers

AATGTAAA
binding signal (POU1 (OCT1 POU domain)): 0.614 % of ANNNNAAN 8-mers
binding signal (POU2 (OCT2 POU domain)): 0.509 % of ANNNNAAN 8-mers
binding signal [1]: 0.547 % of ANNNNAAN 8-mers
binding signal [2]: 0.552 % of ANNNNAAN 8-mers

AGCATAAG
binding signal (POU1 (OCT1 POU domain)): 0.105 % of ANNNNAAN 8-mers
binding signal (POU2 (OCT2 POU domain)): 0.129 % of ANNNNAAN 8-mers
binding signal [1]: 0.0441 % of ANNNNAAN 8-mers
binding signal [2]: 0.0627 % of ANNNNAAN 8-mers

AATCGAAA
binding signal (POU1 (OCT1 POU domain)): 0.0622 % of ANNNNAAN 8-mers
binding signal (POU2 (OCT2 POU domain)): 0.0512 % of ANNNNAAN 8-mers
binding signal [1]: 0.0613 % of ANNNNAAN 8-mers
binding signal [2]: 0.0438 % of ANNNNAAN 8-mers

AGATTAAG
binding signal (POU1 (OCT1 POU domain)): 0.0656 % of ANNNNAAN 8-mers
binding signal (POU2 (OCT2 POU domain)): 0.088 % of ANNNNAAN 8-mers
binding signal [1]: 0.0581 % of ANNNNAAN 8-mers
binding signal [2]: 0.0619 % of ANNNNAAN 8-mers

AGCGCAAC
binding signal (POU1 (OCT1 POU domain)): 0.0103 % of ANNNNAAN 8-mers
binding signal (POU2 (OCT2 POU domain)): 0.0104 % of ANNNNAAN 8-mers
binding signal [1]: 0.0125 % of ANNNNAAN 8-mers
binding signal [2]: 0.0107 % of ANNNNAAN 8-mers

ACTCCAAT
binding signal (POU1 (OCT1 POU domain)): 0.0294 % of ANNNNAAN 8-mers
binding signal (POU2 (OCT2 POU domain)): 0.0219 % of ANNNNAAN 8-mers
binding signal [1]: 0.0242 % of ANNNNAAN 8-mers
binding signal [2]: 0.0231 % of ANNNNAAN 8-mers

AGGCCAAA
binding signal (POU1 (OCT1 POU domain)): 0.029 % of ANNNNAAN 8-mers
binding signal (POU2 (OCT2 POU domain)): 0.027 % of ANNNNAAN 8-mers
binding signal [1]: 0.0242 % of ANNNNAAN 8-mers
binding signal [2]: 0.0281 % of ANNNNAAN 8-mers

ACACGAAC
binding signal (POU1 (OCT1 POU domain)): 0.0114 % of ANNNNAAN 8-mers
binding signal (POU2 (OCT2 POU domain)): 0.0167 % of ANNNNAAN 8-mers
binding signal [1]: 0.0121 % of ANNNNAAN 8-mers
binding signal [2]: 0.0124 % of ANNNNAAN 8-mers

AGCCGAAT
binding signal (POU1 (OCT1 POU domain)): 0.0313 % of ANNNNAAN 8-mers
binding signal (POU2 (OCT2 POU domain)): 0.0368 % of ANNNNAAN 8-mers
binding signal [1]: 0.0281 % of ANNNNAAN 8-mers
binding signal [2]: 0.033 % of ANNNNAAN 8-mers

AATACAAA
binding signal (POU1 (OCT1 POU domain)): 0.134 % of ANNNNAAN 8-mers
binding signal (POU2 (OCT2 POU domain)): 0.108 % of ANNNNAAN 8-mers
binding signal [1]: 0.148 % of ANNNNAAN 8-mers
binding signal [2]: 0.121 % of ANNNNAAN 8-mers

AACACAAT
binding signal (POU1 (OCT1 POU domain)): 0.0351 % of ANNNNAAN 8-mers
binding signal (POU2 (OCT2 POU domain)): 0.0351 % of ANNNNAAN 8-mers
binding signal [1]: 0.0293 % of ANNNNAAN 8-mers
binding signal [2]: 0.0421 % of ANNNNAAN 8-mers

AGGATAAG
binding signal (POU1 (OCT1 POU domain)): 0.0496 % of ANNNNAAN 8-mers
binding signal (POU2 (OCT2 POU domain)): 0.0558 % of ANNNNAAN 8-mers
binding signal [1]: 0.0523 % of ANNNNAAN 8-mers
binding signal [2]: 0.0479 % of ANNNNAAN 8-mers
